# Measurements reported in the antibiotic and cytotoxicity screens of Wong et al. (2023).
# Among all 39,000 compounds or so, about 3,300 (8.5%) were called active. This is one part of a sample in which actives are shown more often than they occur.
# System: HepG2
# Assay: cytotoxicity call (relative viability < 0.9)
# Details: 10 µM
row,Structure (SMILES),cytotoxicity call
1,C[C@@H]1CCCCO[C@H](CN(C)C(=O)Nc2cccc3ccccc23)[C@@H](C)CN([C@@H](C)CO)C(=O)c2cc(N(C)C)ccc2O1,inactive
2,C[C@@H]1CN([C@@H](C)CO)C(=O)Cc2cc(NC(=O)Nc3cccc4ccccc34)ccc2O[C@H]1CN(C)S(=O)(=O)c1ccc(Cl)cc1,inactive
3,C[C@H](CO)N1C[C@H](C)[C@H](CN(C)Cc2ccncc2)Oc2c(NS(=O)(=O)c3ccc(F)cc3)cccc2C1=O,inactive
4,C[C@H]1CN([C@@H](C)CO)C(=O)c2cc(NC(=O)Cn3cnnn3)ccc2O[C@@H]1CN(C)Cc1ccc2c(c1)OCO2,inactive
5,C[C@H](CO)N1C[C@H](C)[C@@H](CN(C)CC2CCCCC2)Oc2c(NC(=O)Cn3cnnn3)cccc2C1=O,inactive
6,COCCN1CCC(N(Cc2ccc(-c3ccc(C(F)(F)F)cc3)cc2)C(=O)Cn2c(SCc3cccc(F)c3F)cc(=O)c3ccccc32)CC1,active
7,CCCCOc1ccc(C(=O)CCN2CCCCC2)cc1.Cl,active
8,CC(C)NC(=O)N(C)C[C@@H]1OCCCC[C@@H](C)Oc2ccc(NC(=O)C3CCCCC3)cc2C(=O)N([C@H](C)CO)C[C@@H]1C,inactive
9,COc1ccc(S(=O)(=O)N(C)C[C@H]2Oc3ccc(NC(=O)C4CC4)cc3CC(=O)N([C@@H](C)CO)C[C@@H]2C)cc1,inactive
10,COc1ccc(S(=O)(=O)N(C)C[C@H]2Oc3ccc(NC(=O)C4CC4)cc3C(=O)N([C@@H](C)CO)C[C@H]2C)cc1,inactive
11,C[C@H]1CCCCO[C@H](CN(C)S(=O)(=O)c2ccccc2)[C@@H](C)CN([C@@H](C)CO)C(=O)c2cc(NC(=O)Nc3ccc(C(F)(F)F)cc3)ccc2O1,active
12,Cc1ccc(S(=O)(=O)N(C)C[C@@H]2OCCCC[C@H](C)Oc3ccc(NC(=O)Nc4ccc(C(F)(F)F)cc4)cc3C(=O)N([C@H](C)CO)C[C@H]2C)cc1,inactive
13,C=CCOC(=O)[C@@H]1[C@H]2C(=O)O[C@H](c3ccccc3)[C@H](c3ccccc3)N2[C@H](c2ccc(OCCOC(=O)[C@H]3C[C@H]4C(=O)NCC(=O)N4[C@H]3c3cccc(OCCO)c3)cc2)[C@@]12C(=O)Nc1ccc(I)cc12,inactive
14,COc1ccc(NC(=O)Nc2ccc3c(c2)CC(=O)N([C@H](C)CO)C[C@H](C)[C@H](CN(C)CC2CCCCC2)O3)cc1,inactive
15,CNCc1cnc(NC)nc1,inactive
16,C[C@@H]1CN([C@H](C)CO)C(=O)CCCn2nncc2CO[C@H]1CN(C)C(=O)c1cc(-c2ccccc2)on1,inactive
17,CCc1c(C(=O)OC)nnn1-c1nonc1N,inactive
18,CO[C@@H]1CN(C)C(=O)c2ccc(NC(=O)c3cc(C)on3)cc2OC[C@@H](C)N(C(=O)C2CCC2)C[C@H]1C,inactive
19,COc1ccc(S(=O)(=O)N(C)C[C@H]2OCCCC[C@@H](C)Oc3ccc(NC(=O)Nc4ccc(C(F)(F)F)cc4)cc3C(=O)N([C@H](C)CO)C[C@@H]2C)cc1,inactive
20,N=C(N)NCCNS(=O)(=O)c1cccc2cnccc12,active
21,CN1CCc2c(c3ccccc3n2Cc2ccccc2)C1,active
22,C[C@@H]1CN([C@@H](C)CO)C(=O)Cc2cc(NC(=O)CCN3CCOCC3)ccc2O[C@@H]1CN(C)S(=O)(=O)c1cccs1,inactive
23,C[C@@H]1CCCCO[C@H](CN(C)Cc2ccc3c(c2)OCO3)[C@H](C)CN([C@H](C)CO)C(=O)c2cc(NC(=O)Nc3ccc(F)cc3)ccc2O1,inactive
